{"source": "PubChem BioAssay (NCATS)", "note": "Values joined by “and” are separate entries in the source; they are usually repeats but may differ in a detail not shown here. Equal entries are not always repeated. Results filed as inconclusive are left out. A number with no mark means an inactive call. Active and inactive are the calls of the source. The call rests on the fitted dose curve; in most records, active means well fitted cell-killing curve with a large enough effect; inconclusive means small, poorly fitted or top-dose-only effect; inactive means flat fitted curve, though single readings scatter. Potency means the concentration at half of the fitted maximal effect.", "data": [{"test": "qHTS of pediatric cancer cell lines to identify multiple opportunities for drug repurposing: Primary screen for BT-37 cells (AID 1347094)", "conditions": "BT-37 viability, CellTiter-Glo luminescence, 48 h; series mostly up to 57.3 µM; activity change, negative = cytotoxic: at the top concentration", "excerpt": "Drug repurposing or repositioning has been offered as a strategy for drug development in oncology programs. This approach has special potential for childhood cancers and other rare or orphan diseases, where the expected return on new drug development has been a disincentive to pharmaceuticals. […] In this project we exploit the poly-pharmacology of drugs to discover new indications via phenotypic screening of a panel of 19 well-characterized cell lines derived from solid tumors seen in children and adolescents. The goal is to identify approved drugs with previously unrecognized anticancer properties that has the potential to reveal new mechanisms and biological processes involved in carcinogenesis or drug resistance. We employed a titration-based paradigm (quantitative high-throughput screening or qHTS), where all compounds were tested at multiple concentrations for their effect on cell viability. Concentration-response curves (CRCs) were derived directly from the primary screen, and both potency and efficacy values were used to identify compounds with robust bioactivity profiles. We screened the NIH Chemical Genomics Center (NCGC) Pharmaceutical Collection (NPC) and Mechanism Interrogation Plate (MIPE) small molecule collections of approved and investigational compounds against these cell lines; and measured metabolically active cells after 48 hours of compound treatment as a proxy for cell viability. […] Assay Submitter: Nathalia J. Martinez, National Center for Advancing Translational Sciences, National Institutes of Health, Rockville, MD, USA; email: natalia.martinez@nih.gov Shen, M et al. Quantitative high-throughput phenotypic screening of pediatric cancer cell lines identifies multiple opportunities for drug repurposing. Oncotarget 2017 Dec 19;9(4):4758-4772. PMID 29435139.\nThe cells were obtained from University of North Carolina (UNC), Pediatric Preclinical Testing Program (PPT), and Coriell Institute (CI). qHTS cell viability assay: Cells were assayed in growth media at a density of 500-1,000 cells/well. Five microliters of cells were dispensed into 1,536-well, white, solid-bottom, TC-treated plates (Greiner Bio One) using a multidrop dispenser and incubated at 37 degrees C, 5% CO2, under a humidified atmosphere for 5 hours. Twenty-three nanoliters of compounds and controls (neutral control DMSO or positive control bortezomib at final concentration of 2.3 µM) were subsequently transferred by Kalypsys pintool. For primary screens, the MIPE collection was tested at 11-point dilutions (final concentrations range from 0.78 nM to 46 µM) and the NPC collection at 8-point dilutions (final concentrations range from 0.59 nM to 46 µM). Compounds tested in follow-up screens were assayed at 11-point dilutions. Cells were incubated for 48 hours, followed by addition of 3 µL of CellTiter-Glo (Promega). After a 15 min incubation at room temperature, samples were analyzed for luminescence intensity using a ViewLux High-throughput CCD imager equipped with clear filters.", "values": [{"smiles": "C#CCN(C)[C@H](C)Cc1ccccc1", "Potency": "inactive"}, {"smiles": "CC(=O)[C@H]1CC[C@H]2[C@@H]3CC[C@H]4C[C@](C)(O)CC[C@]4(C)[C@H]3CC[C@]12C", "activity change, negative = cytotoxic": "4%"}, {"smiles": "NCC(CC(=O)O)c1ccc(Cl)cc1", "note": "(stereo not given)", "activity change, negative = cytotoxic": "-2.84% [at 0.745 µM]"}, {"smiles": "Cn1cc(C2=C(c3cn(C4CCN(Cc5ccccn5)CC4)c4ccccc34)C(=O)NC2=O)c2ccccc21", "activity change, negative = cytotoxic": "10.8%"}, {"smiles": "Nc1ccncc1", "activity change, negative = cytotoxic": "11.6%"}, {"smiles": "CC(=O)Nc1cc([As](=O)(O)O)ccc1O", "activity change, negative = cytotoxic": "21%"}, {"smiles": "O=C(O)c1ccc2[nH]cc(CCCCN3CC=C(c4ccccc4)CC3)c2c1", "activity change, negative = cytotoxic": "-6.55%"}, {"smiles": "CO[C@]12CC[C@@]3(C[C@@H]1[C@](C)(O)C(C)(C)C)[C@@H]1Cc4ccc(O)c5c4[C@@]3(CCN1CC1CC1)[C@H]2O5", "Potency": "39.6 µM (active)"}, {"smiles": "C=CCN1CC[C@]23c4c5ccc(O)c4O[C@H]2C(=O)CC[C@@]3(O)[C@H]1C5", "activity change, negative = cytotoxic": "9.29%"}, {"smiles": "O=c1[nH]c2ccccc2n1CCCN1CCC(n2c(=O)[nH]c3cc(Cl)ccc32)CC1", "activity change, negative = cytotoxic": "-9.59%"}, {"smiles": "O=[N+]([O-])c1cc([As](=O)(O)O)ccc1O", "activity change, negative = cytotoxic": "17.9%"}, {"smiles": "CCC(COC(=O)c1cc(OC)c(OC)c(OC)c1)(c1ccccc1)N(C)C", "note": "(stereo not given)", "activity change, negative = cytotoxic": "-6.61%"}, {"smiles": "CCCC1CCCCN1", "note": "(stereo not given)", "activity change, negative = cytotoxic": "9.51%"}, {"smiles": "N[C@@H](Cc1ccc(N(CCCl)CCCl)cc1)C(=O)O", "Potency": "15.5 µM (active) and 15.3 µM (active)"}, {"smiles": "CCCC(C)(COC(N)=O)COC(=O)NC(C)C", "note": "(stereo not given)", "Potency": "inactive"}, {"smiles": "CC(C)=CCOc1c2occc2cc2ccc(=O)oc12", "activity change, negative = cytotoxic": "-1.24%"}, {"smiles": "CC[N+](CC)(CC)CC", "activity change, negative = cytotoxic": "3.21%"}, {"smiles": "N[C@@H]1C[C@H]1c1ccccc1", "activity change, negative = cytotoxic": "11.9%"}, {"smiles": "C[C@]12CC[C@H]3[C@@H](CCC4=CC(=O)CC[C@@H]43)[C@@H]1CC[C@@H]2OC(=O)CCc1ccccc1", "activity change, negative = cytotoxic": "9.88%"}, {"smiles": "CNCC(O)c1ccc(O)cc1", "note": "(stereo not given)", "Potency": "inactive"}, {"smiles": "C[C@@H]1[C@@H](CC(C[C@H]2O[C@@H]3O[C@]4(C)CC[C@@H]5[C@H](C)CC[C@@H]([C@H]2C)[C@@]35OO4)C[S+](=O)([O-])c2ccc(COC(=O)N(C)C)cc2)O[C@@H]2O[C@]3(C)CC[C@H]4[C@H](C)CC[C@@H]1[C@@]24OO3", "note": "(stereo not given in full)", "Potency": "0.485 µM (active)"}, {"smiles": "CCOP(=S)(OCC)Oc1cc(C)nc(C(C)C)n1", "activity change, negative = cytotoxic": "3.3%"}, {"smiles": "c1ccc2c(c1)Nc1ccccc1S2", "Potency": "inactive"}, {"smiles": "Oc1cc(Cl)ccc1Oc1ccc(Cl)cc1Cl", "Potency": "40.9 µM (active)"}, {"smiles": "C=C1CC[C@@]2(O)[C@H]3Cc4ccc(O)c5c4[C@@]2(CCN3CC2CC2)[C@H]1O5", "activity change, negative = cytotoxic": "3.97%"}, {"smiles": "CN1CCN(C(=O)O[C@H]2c3nccnc3C(=O)N2c2ccc(Cl)cn2)CC1", "Potency": "inactive"}, {"smiles": "CC(C)=CC1C(C(=O)OCc2cccc(Oc3ccccc3)c2)C1(C)C", "note": "(stereo not given)", "activity change, negative = cytotoxic": "6.55%"}, {"smiles": "NP(N)(=O)NC(=O)c1ccc(F)cc1", "activity change, negative = cytotoxic": "5.59%"}, {"smiles": "CC(C)NCC(O)c1ccccc1Cl", "note": "(stereo not given)", "activity change, negative = cytotoxic": "11.5%"}, {"smiles": "CCC1(C2=NCCN2)Cc2ccccc2O1", "note": "(stereo not given)", "activity change, negative = cytotoxic": "29.4%"}, {"smiles": "CCCN1CCC[C@@H]2Cc3[nH]ncc3C[C@H]21", "activity change, negative = cytotoxic": "5.46%"}, {"smiles": "NCCc1cc(O)c(O)cc1O", "activity change, negative = cytotoxic": "8.24%"}, {"smiles": "Cc1ccc2c(c1)C1CN(C)CCC1N2", "note": "(stereo not given)", "activity change, negative = cytotoxic": "-6.66% [at 20.1 µM]"}, {"smiles": "CCN(C(C)=O)c1cccc(-c2ccnc3c(C#N)cnn23)c1", "activity change, negative = cytotoxic": "-5.61%"}, {"smiles": "C[C@]12CCC(=O)C(O)=C1CC[C@@H]1[C@@H]2CC[C@]2(C)C(=O)CC[C@@H]12", "activity change, negative = cytotoxic": "0.86%"}, {"smiles": "O=P1(NCCCl)OCCCN1CCCl", "note": "(stereo not given)", "Potency": "inactive"}, {"smiles": "CCC(C(N)=O)N1CCCC1=O", "note": "(stereo not given)", "activity change, negative = cytotoxic": "11.3%"}, {"smiles": "CC(=O)[C@H]1CC[C@H]2[C@@H]3CC[C@H]4C[C@H](O)CC[C@]4(C)[C@H]3C(=O)C[C@]12C", "activity change, negative = cytotoxic": "2.72%"}, {"smiles": "Cc1ncc(CNC(=O)N(CCCl)N=O)c(N)n1", "activity change, negative = cytotoxic": "8.18%"}, {"smiles": "CNC(=O)c1ccc(N2C(=S)N(c3ccc(C#N)c(C(F)(F)F)c3)C(=O)C23CCC3)cc1F", "activity change, negative = cytotoxic": "3.92%"}]}]}
